Assay [1] is described as follows: A CellTox Green Cytotoxicity Assay to monitor cytotoxicity in HEK293 cells - 40 hour (AID 1224871). Note: nearly all actives have a fitted effect of over 45% in size. Note: potency is the fitted concentration of half-maximal effect. In outline: (§1)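 Nonlytic real-time cytotoxicity: HEK293 + CellTox Green reagent plated, 5 h preincubation, pintool compound addition (23 nL in DMSO), 37 C for 40 h, fluorescence measured at successive time points.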
The nature of assay [2]: qHTS RealTime-Glo MT Cell Viability Assay in HEK293 cells - 16 hour (AID 1224872). For activity change, negative = cytotoxicity: top concentration of the series differs between compounds. Note: nearly all actives have a fitted effect of over 50% in size. Note: potency is the fitted concentration of half-maximal effect. An outline of the steps:
(§2)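 Cells + reagent dispensed (600 cells/well, HEK293) → 5 h at 37 C/5% CO2 → 23 nL compound in DMSO pinned → 40 h at 37 C → luminescence read at 0, 8, 16, 24, 32, 40 h.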

Assay [3] can be described thus: qHTS RealTime-Glo MT Cell Viability Assay in HepG2 cells - 8 hour (AID 1224873). Note: nearly all actives have a fitted effect of over 55% in size. Note: potency is the fitted concentration of half-maximal effect. In outline: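 HepG2 cells (600/well) mixed with RealTime-Glo MT reagent, settled 5 h at 37 C/5% CO2 before compound addition. Nonlytic NanoLuc luminescence from viable-cell prosubstrate reduction read repeatedly during 40 h treatment at 37 C.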
For orientation: In qHTS, concentration-response curves come from the screen itself.

The nature of assay [4]: qHTS RealTime-Glo MT Cell Viability Assay in HEK293 cells - 40 hour (AID 1224874). Note: nearly all actives have a fitted effect of over 50% in size. The settings on record: RealTime-Glo luminescence; max response: hits give low values. An outline of the steps:
(§3)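 Cells were seeded together with NanoLuc luciferase and a prosubstrate that viable cells reduce to a luciferase substrate. After a 5 h incubation at 37 C/5% CO2, compounds were added and luminescence was measured repeatedly during 40 h of treatment.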

Assay [5] can be described thus: A CellTox Green Cytotoxicity Assay to monitor cytotoxicity in HEK293 cells - 24 hour (AID 1224875). For activity change: series mostly up to about 77 µM. Note: nearly all actives have a fitted effect of over 45% in size. Note: potency is the fitted concentration of half-maximal effect. An outline of the steps: as §1
Assay [6] in a line: qHTS RealTime-Glo MT Cell Viability Assay in HepG2 cells - 32 hour (AID 1224877). Note: nearly all actives have a fitted effect of over 55% in size. Note: potency is the fitted concentration of half-maximal effect. An outline of the steps: (§4)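 Real-time, nonlytic viability: 600 HepG2 cells/well mixed with NanoLuc enzyme plus prosubstrate; 5 h settle, compound (DMSO) added by pintool; luminescence monitored over 40 h at 37 C.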
The nature of assay [7]: A CellTox Green Cytotoxicity Assay to monitor cytotoxicity in HepG2 cells - 24 hour (AID 1224878). Note: nearly all actives have a fitted effect of over 45% in size. Note: potency is the fitted concentration of half-maximal effect. An outline of the steps:
(§5)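 Read-out is fluorescence of a cyanine dye excluded from live cells that stains DNA of dead HepG2 cells, with signal proportional to cytotoxicity. Plates were read at 0, 8, 16, 24, 32 and 40 h after compound addition.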

The nature of assay [8]: A CellTox Green Cytotoxicity Assay to monitor cytotoxicity in HepG2 cells - 40 hour (AID 1224879). Note: nearly all actives have a fitted effect of over 40% in size. Note: potency is the fitted concentration of half-maximal effect. In outline:
as §5

The nature of assay [9]: qHTS RealTime-Glo MT Cell Viability Assay in HEK293 cells - 0 hour (AID 1224880). Note: top concentration of the series differs between compounds; nearly all actives have a fitted effect of over 45% in size. An outline of the steps:
as §3

Assay [10] can be described thus: A CellTox Green Cytotoxicity Assay to monitor cytotoxicity in HEK293 cells - 32 hour (AID 1224881). Note: nearly all actives have a fitted effect of over 40% in size. Note: potency is the fitted concentration of half-maximal effect. An outline of the steps:
as §1

The nature of assay [11]: A CellTox Green Cytotoxicity Assay to monitor cytotoxicity in HepG2 cells - 0 hour (AID 1224882). Note: nearly all actives have a fitted effect of over 35% in size. In outline: as §5
The nature of assay [12]: A CellTox Green Cytotoxicity Assay to monitor cytotoxicity in HepG2 cells - 32 hour (AID 1224883). Note: nearly all actives have a fitted effect of over 50% in size. Note: potency is the fitted concentration of half-maximal effect. An outline of the steps: as §5
Assay [13] can be described thus: A CellTox Green Cytotoxicity Assay to monitor cytotoxicity in HEK293 cells - 8 hour (AID 1224884). Note: nearly all actives have a fitted effect of over 35% in size. An outline of the steps: as §1
A short description of assay [14]: qHTS RealTime-Glo MT Cell Viability Assay in HepG2 cells - 16 hour (AID 1224885). Note: nearly all actives have a fitted effect of over 50% in size. Note: potency is the fitted concentration of half-maximal effect. An outline of the steps: as §4
Assay [15] in a line: qHTS RealTime-Glo MT Cell Viability Assay in HEK293 cells - 24 hour (AID 1224886). For activity change, negative = cytotoxicity: top concentration of the series differs between compounds. Note: nearly all actives have a fitted effect of over 50% in size. Note: potency is the fitted concentration of half-maximal effect. In outline: as §2
The nature of assay [16]: qHTS RealTime-Glo MT Cell Viability Assay in HEK293 cells - 8 hour (AID 1224887). For activity change, negative = cytotoxicity: top concentration of the series differs between compounds. Note: nearly all actives have a fitted effect of over 50% in size. Note: potency is the fitted concentration of half-maximal effect. In outline:
as §3

Assay [17] can be described thus: A CellTox Green Cytotoxicity Assay to monitor cytotoxicity in HEK293 cells - 16 hour (AID 1224888). Note: nearly all actives have a fitted effect of over 35% in size. Note: potency is the fitted concentration of half-maximal effect. An outline of the steps:
as §1

A short description of assay [18]: qHTS RealTime-Glo MT Cell Viability Assay in HepG2 cells - 0 hour (AID 1224889). Note: nearly all actives have a fitted effect of over 50% in size. In outline:
as §4

Assay [19] in a line: A CellTox Green Cytotoxicity Assay to monitor cytotoxicity in HepG2 cells - 8 hour (AID 1224890). Note: nearly all actives have a fitted effect of over 45% in size. In outline: as §5
Assay [20] can be described thus: A CellTox Green Cytotoxicity Assay to monitor cytotoxicity in HepG2 cells - 16 hour (AID 1224876). Note: nearly all actives have a fitted effect of over 45% in size. Note: potency is the fitted concentration of half-maximal effect. An outline of the steps: as §5

Values joined by “and” are separate entries in the source; they are usually repeats but may differ in a detail not shown here. Equal entries are not always repeated. Unmarked numbers belong to inactive results. Records with an inconclusive call do not appear. Active and inactive are the calls of the source. Calls come from the whole dose curve; as a rule, active = well fitted curve in the direction sought with a large enough effect in the repeat runs; inconclusive = weak or mixed curves; inactive = no such curve, though single readings can be large; an effect the other way counts as inactive or inconclusive.

The text below walks through data of PubChem BioAssay (Tox21).
% is set by controls: 0 for no effect and ±100 for the full control effect.

Take `CC(C)(c1cc(Br)c(OCC(Br)CBr)c(Br)c1)c1cc(Br)c(OCC(Br)CBr)c(Br)c1` (stereo not drawn): the Potency result in [1], in [2], in assay [3], in assay [5], in [6] and in [7] was “inactive” in each case. The Potency entry in [8], in assay [9], in assay [10], in assay [11], in assay [12] and in [13] was “inactive” throughout. The Potency result in [14], in assay [15], in assay [16], in [17], in [18] and in assay [19] was “inactive” throughout. In addition, the max response in assay [4] is -0.358%.
With `CC(C)(C)CC(C)(C)c1ccc(Nc2ccc(C(C)(C)CC(C)(C)C)cc2)cc1`, the cytotoxicity increase in [1] is 0.599% [at 6.97 µM]; in [20], -0.431% [at 6.97 µM]; in [8] it was 2.12% [at 6.97 µM]; in [12], 0.939% [at 6.97 µM]; in assay [13], 0.178% [at 6.97 µM]; in assay [19], 1.07% [at 6.97 µM]. The activity change, negative = cytotoxicity in assay [2] was -0.589% [at 6.97 µM]; in [9] it was -8.12% [at 6.97 µM]; in assay [15], 3.98% [at 6.97 µM]; in assay [16] it was -20.4% [at 6.97 µM]; in assay [18] it was 1.23% [at 6.97 µM]. In addition, the viability change, negative = cytotoxic in [3] is 4.91% [at 6.97 µM]. Besides, the max response in [4] is 9%. For the same molecule, the activity change in assay [5] is 4.29% [at 6.97 µM, hits give high values]; in assay [17] it was 5.08% [at 6.97 µM, hits give high values]. In addition, the activity change, negative = cytotoxic in assay [6] is 0.186% [at 6.97 µM]; in [14], 0.171% [at 6.97 µM]. Moreover, the cytotoxicity in [7] was 4.45% [at 6.97 µM]; in assay [11] it was 0.162% [at 6.97 µM].
For `O=C1c2ccccc2C(=O)N1SC1CCCCC1`, the Potency in assay [1] is 12.3 µM (active) and 21.9 µM (active); in [2] it was 34.6 µM (active) and 38.9 µM (active); in assay [3], 38.9 µM (active); in [5], 13.8 µM (active) and 34.7 µM (active); in [20], 43.6 µM (active); in [6] it was 43.6 µM (active). Besides, the Potency was 21.9 µM (active) in assay [7]; 24.5 µM (active) in assay [8]; 12.3 µM (active) and 24.5 µM (active) in assay [10]; 24.5 µM (active) in assay [12]; 38.9 µM (active) in [14]; 34.6 µM (active) and 34.7 µM (active) in [15]. The Potency was 38.9 µM (active) in assay [16] and 43.6 µM (active) in assay [17]. Also, the Potency result in assay [9], in [11], in [13] and in [18] was “inactive” each time.
As for `CCCCCCCC`, the Potency entry in assay [1], in [2], in [3], in [5], in assay [20] and in [6] was “inactive” in each case. The Potency result in [7], in [8], in assay [9], in assay [10], in [11] and in assay [12] was “inactive” each time. In addition, the Potency result in assay [13], in assay [14], in assay [15], in [16], in assay [17] and in assay [18] was “inactive” each time. The Potency entry in assay [19] is “inactive”.
With `CCCCOC(=O)CO`, the Potency entry in assay [1], in assay [2], in [3], in assay [5], in [20] and in [6] was “inactive” throughout. For the same molecule, the Potency entry in [7], in assay [8], in assay [9], in [10], in [11] and in [12] was “inactive” throughout. The Potency entry in assay [13], in [14], in assay [15], in [16], in assay [17] and in assay [18] was “inactive” throughout. The Potency entry in [19] was “inactive”.
Turning to `Cc1cccc2cccnc12`, the Potency entry in assay [1], in assay [2], in [5], in assay [20], in assay [6] and in assay [7] was “inactive” in each case. For the same molecule, the Potency result in assay [8], in assay [9], in [10], in assay [11], in [12] and in [13] was “inactive” each time. The Potency result in assay [14], in assay [15], in assay [16], in assay [17], in assay [18] and in [19] was “inactive” each time. Also, the max response in assay [4] is 0.538%.
